Measurements published in PubChem BioAssay AID1159580 (chemical genetic matrix, 2015).
“And” between values parts separate entries of the source, which are not always exact repeats. Equal values may be shown once. In all, about 5,500 compounds went through this assay and about 2,000 (36%) were called active. Another 18% or so got no clear call; they are omitted. No stated cut-off is given here; in the data, active means normalized growth mostly below about 0.91 (no sharp cut-off); inconclusive means no clear call, values can overlap the other calls; inactive means mostly above about 0.92. The list shows a part of the results.

Experiment: chemical genetic growth profiling, strain panel (AID 1159580);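 further: tested at 20 µM; growth read once vehicle control cultures reached saturation at 30 °C; 1 = growth at the plate median or of vehicle wells; lower values mean less growth of the strain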
Conditions: growth OD
[1] = S. cerevisiae deletion strains, locus YHR030C, strain SLT2, active compounds read low
[2] = S. cerevisiae deletion strains, locus YHR079C, strain IRE1, active compounds read low
[3] = S. cerevisiae deletion strains, locus YJL095W, strain BCK1, active compounds read low
[4] = S. cerevisiae deletion strains, locus YJR066W, strain TOR1, active compounds read low
[5] = S. cerevisiae deletion strains, locus YLR113W, strain HOG1, active compounds read low
[6] = S. cerevisiae deletion strains, locus YNL183C, strain NPR1, active compounds read low
[7] = S. cerevisiae deletion strains, locus YOR231W, strain MKK1, active compounds read low
[8] = S. cerevisiae deletion strains, locus YPL256C, strain CLN2, active compounds read low

Measured: normalized growth

CSc1ccc(/C=C/[N+](=O)[O-])cc1
active: S. cerevisiae deletion strains, locus YAL013W, strain DEP1, active compounds read low 0.0558 | S. cerevisiae deletion strains, locus YBR229C, strain ROT2, active compounds read low 0.0536 | S. cerevisiae deletion strains, locus YCL061C, strain MRC1, active compounds read low 0.0551 | S. cerevisiae deletion strains, locus YDL101C, strain DUN1, active compounds read low 0.0652 | S. cerevisiae deletion strains, locus YDL134C, strain PPH21, active compounds read low 0.0471 | S. cerevisiae deletion strains, locus YDR150W, strain NUM1, active compounds read low 0.582 | S. cerevisiae deletion strains, locus YEL061C, strain CIN8, active compounds read low 0.0542 | S. cerevisiae deletion strains, locus YGR052W, strain FMP48, active compounds read low 0.131 | S. cerevisiae deletion strains, locus YGR078C, strain PAC10, active compounds read low 0.0514 | [1] 0.0754 and 0.122 | [2] 0.176 | S. cerevisiae deletion strains, locus YHR082C, strain KSP1, active compounds read low 0.118 | S. cerevisiae deletion strains, locus YHR087W, strain rtc3, active compounds read low 0.0549 | [3] 0.126 | S. cerevisiae deletion strains, locus YJR043C, strain POL32, active compounds read low 0.0504 | [4] 0.114 | S. cerevisiae deletion strains, locus YJR075W, strain HOC1, active compounds read low 0.0722 | S. cerevisiae deletion strains, locus YKL171W, strain NNK1, active compounds read low 0.104 | S. cerevisiae deletion strains, locus YKL190W, strain CNB1, active compounds read low 0.0461 | S. cerevisiae deletion strains, locus YKL203C, strain TOR2, active compounds read low 0.107 | S. cerevisiae deletion strains, locus YLR039C, strain RIC1, active compounds read low 0.0613 | S. cerevisiae deletion strains, locus YLR058C, strain SHM2 (second series), active compounds read low 0.0502 | S. cerevisiae deletion strains, locus YLR085C, strain ARP6, active compounds read low 0.0653 | [5] 0.179 | S. cerevisiae deletion strains, locus YLR262C, strain YPT6, active compounds read low 0.0583 | S. cerevisiae deletion strains, locus YML094W, strain GIM5, active compounds read low 0.0645 | S. cerevisiae deletion strains, locus YMR219W, strain ESC1, active compounds read low 0.0483 | S. cerevisiae deletion strains, locus YMR263W, strain SAP30, active compounds read low 0.0556 | S. cerevisiae deletion strains, locus YNL153C, strain GIM3, active compounds read low 0.0516 | [6] 0.138 | S. cerevisiae deletion strains, locus YNL207W, strain RIO2, active compounds read low 0.0972 | S. cerevisiae deletion strains, locus YNL298W, strain CLA4 (second series), active compounds read low 0.0614 | S. cerevisiae deletion strains, locus YNL322C, strain KRE1, active compounds read low 0.0528 | S. cerevisiae deletion strains, locus YNR030W, strain Alg12, active compounds read low 0.0591 | S. cerevisiae deletion strains, locus YOL006C, strain TOP1, active compounds read low 0.068 | S. cerevisiae deletion strains, locus YOR119C, strain RIO1, active compounds read low 0.119 | [7] 0.133 | S. cerevisiae deletion strains, locus YPL055C, strain LGE1, active compounds read low 0.0721 | S. cerevisiae deletion strains, locus YPL241C, strain CIN2, active compounds read low 0.0816 | [8] 0.17 | S. cerevisiae deletion strains, locus YPR135W, strain CTF4, active compounds read low 0.202 | S. cerevisiae strains, strain wild type, active compounds read low 0.0455

CC(=O)Nc1ccc(S(=O)(=O)c2ccc(NC(C)=O)cc2)cc1
inactive: S. cerevisiae deletion strains, locus YAL021C, strain ccr4, active compounds read low 1.03 | S. cerevisiae deletion strains, locus YAL026C, strain drs2, active compounds read low 1.02 | S. cerevisiae deletion strains, locus YAL030W, strain snc1, active compounds read low 1.02 | S. cerevisiae deletion strains, locus YBL061C, strain skt5, active compounds read low 1.02 | S. cerevisiae deletion strains, locus YBR009C, strain hhf1, active compounds read low 0.997 | S. cerevisiae deletion strains, locus YBR023C, strain chs3, active compounds read low 1.01 | S. cerevisiae deletion strains, locus YBR171W, strain sec66, active compounds read low 1.02 | S. cerevisiae deletion strains, locus YBR231C, strain swc5, active compounds read low 1.02 | S. cerevisiae deletion strains, locus YBR279W, strain paf1, active compounds read low 1.01 | S. cerevisiae deletion strains, locus YCL011C, strain gbp2, active compounds read low 1.01 | S. cerevisiae deletion strains, locus YCL016C, strain dcc1, active compounds read low 0.995 | S. cerevisiae deletion strains, locus YCL069W, strain vba3, active compounds read low 1.02 | S. cerevisiae deletion strains, locus YCR088W, strain abp1, active compounds read low 1.01 | S. cerevisiae deletion strains, locus YDL005C, strain med2, active compounds read low 1.01 | S. cerevisiae deletion strains, locus YDL040C, strain nat1, active compounds read low 1.02 | S. cerevisiae deletion strains, locus YDR001C, strain nth1, active compounds read low 1.02 | S. cerevisiae deletion strains, locus YDR069C, strain doa4, active compounds read low 1.02 | S. cerevisiae deletion strains, locus YDR137W, strain rgp1, active compounds read low 1.03 | S. cerevisiae deletion strains, locus YDR159W, strain sac3, active compounds read low 0.97 | S. cerevisiae deletion strains, locus YDR195W, strain ref2 1.02 | S. cerevisiae deletion strains, locus YDR297W, strain sur2, active compounds read low 1.01 | S. cerevisiae deletion strains, locus YDR334W, strain swr1, active compounds read low 1.02 | S. cerevisiae deletion strains, locus YDR335W, strain msn5, active compounds read low 1.01 | S. cerevisiae deletion strains, locus YDR392W, strain spt3, active compounds read low 0.998 | S. cerevisiae deletion strains, locus YEL003W, strain gim4, active compounds read low 1.02 | S. cerevisiae deletion strains, locus YEL037C, strain rad23, active compounds read low 1.02 | S. cerevisiae deletion strains, locus YEL061C, strain CIN8 (second series), active compounds read low 1.02 | S. cerevisiae deletion strains, locus YER015W, strain faa2, active compounds read low 1.02 | S. cerevisiae deletion strains, locus YER016W, strain bim1, active compounds read low 0.996 | S. cerevisiae deletion strains, locus YER111C, strain swi4, active compounds read low 1.01 | S. cerevisiae deletion strains, locus YER155C, strain BEM2 (second series), active compounds read low 1.04 | S. cerevisiae deletion strains, locus YFR010W, strain ubp6, active compounds read low 1.01 | S. cerevisiae deletion strains, locus YGL167C, strain pmr1, active compounds read low 1.01 | S. cerevisiae deletion strains, locus YGL173C, strain kem1, active compounds read low 1.02 | S. cerevisiae deletion strains, locus YGL227W, strain vid30, active compounds read low 1.01 | S. cerevisiae deletion strains, locus YGL240W, strain doc1, active compounds read low 1.02 | S. cerevisiae deletion strains, locus YGL253W, strain hxk2, active compounds read low 1 | S. cerevisiae deletion strains, locus YHR013C, strain ard1, active compounds read low 1.03 | S. cerevisiae deletion strains, locus YHR027C, strain rpn1, active compounds read low 1.01 | [1] 1.07 | [2] 1.09 | S. cerevisiae deletion strains, locus YHR142W, strain chs7, active compounds read low 1.02 | S. cerevisiae deletion strains, locus YJL092W, strain hpr5, active compounds read low 1 | S. cerevisiae deletion strains, locus YJL095W, strain BCK1 (second series), active compounds read low 1.01 | [3] 1.01 | S. cerevisiae deletion strains, locus YJL115W, strain asf1, active compounds read low 1.02 | S. cerevisiae deletion strains, locus YJL129C, strain trk1, active compounds read low 0.999 | S. cerevisiae deletion strains, locus YJL154C, strain vps35, active compounds read low 1.02 | S. cerevisiae deletion strains, locus YJL164C, strain tpk1, active compounds read low 1 | S. cerevisiae deletion strains, locus YJL166W, strain qcr8, active compounds read low 1.02 | S. cerevisiae deletion strains, locus YJL187C, strain SWE1, active compounds read low 1.01 | [4] 0.988 | S. cerevisiae deletion strains, locus YKL160W, strain elf1, active compounds read low 1.01 | S. cerevisiae deletion strains, locus YKR026C, strain gcn3, active compounds read low 0.999 | S. cerevisiae deletion strains, locus YKR091W, strain srl3, active compounds read low 1.01 | S. cerevisiae deletion strains, locus YLL001W, strain dnm1, active compounds read low 1.01 | S. cerevisiae deletion strains, locus YLL026W, active compounds read low 1.01 | S. cerevisiae deletion strains, locus YLL041C, strain sdh2, active compounds read low 0.997 | S. cerevisiae deletion strains, locus YLR027C, strain aat2, active compounds read low 1 | [5] 0.972 | S. cerevisiae deletion strains, locus YLR221C, strain rsa3, active compounds read low 0.987 | S. cerevisiae deletion strains, locus YLR258W, strain gsy2, active compounds read low 1.02 | S. cerevisiae deletion strains, locus YLR262C, strain YPT6 (second series), active compounds read low 1.04 | S. cerevisiae deletion strains, locus YLR320W, strain mms22, active compounds read low 1.03 | S. cerevisiae deletion strains, locus YLR342W, strain FKS1, active compounds read low 1.01 | S. cerevisiae deletion strains, locus YLR357W, strain rsc2, active compounds read low 1.01 | S. cerevisiae deletion strains, locus YLR370C, strain arc18, active compounds read low 1.01 | S. cerevisiae deletion strains, locus YLR384C, strain iki3, active compounds read low 1.01 | S. cerevisiae deletion strains, locus YML120C, strain ndi1, active compounds read low 1.03 | S. cerevisiae deletion strains, locus YMR058W, strain fet3, active compounds read low 1.01 | S. cerevisiae deletion strains, locus YMR125W, strain sto1, active compounds read low 1.01 | S. cerevisiae deletion strains, locus YMR129W, active compounds read low 1.02 | S. cerevisiae deletion strains, locus YMR205C, strain PFK2, active compounds read low 1.01 | S. cerevisiae deletion strains, locus YMR231W, strain pep5, active compounds read low 1.01 | S. cerevisiae deletion strains, locus YNL071W, strain lat1, active compounds read low 1.02 | [6] 0.971 | S. cerevisiae deletion strains, locus YNL209W, strain ssb2, active compounds read low 1.01 | S. cerevisiae deletion strains, locus YNL248C, strain rpa49, active compounds read low 1.02 | S. cerevisiae deletion strains, locus YNL322C, strain KRE1 (second series), active compounds read low 1.01 | S. cerevisiae deletion strains, locus YNR049C, strain mso1, active compounds read low 1.01 | S. cerevisiae deletion strains, locus YOR001W, strain rrp6, active compounds read low 1.02 | S. cerevisiae deletion strains, locus YOR070C, strain gyp1, active compounds read low 1.01 | S. cerevisiae deletion strains, locus YOR080W, strain dia2, active compounds read low 1.02 | S. cerevisiae deletion strains, locus YOR083W, strain WHI5, active compounds read low 0.979 | S. cerevisiae deletion strains, locus YOR106W, strain vam3, active compounds read low 1.02 | [7] 1.05 | S. cerevisiae deletion strains, locus YOR265W, strain rbl2, active compounds read low 1.01 | S. cerevisiae deletion strains, locus YOR270C, strain vph1, active compounds read low 1.02 | S. cerevisiae deletion strains, locus YOR290C, strain snf2, active compounds read low 1.01 | S. cerevisiae deletion strains, locus YPL051W, strain arl3, active compounds read low 1.01 | S. cerevisiae deletion strains, locus YPL078C, strain atp4, active compounds read low 1.02 | S. cerevisiae deletion strains, locus YPL106C, strain sse1, active compounds read low 1.02 | S. cerevisiae deletion strains, locus YPL240C, strain hsp82, active compounds read low 1 | [8] 1.08
